PubChem BioAssay (NCATS)
Records with an inconclusive call do not appear. A call without a number means that no potency is given here. The source made the active and inactive calls. Calls come from the whole dose curve; as a rule, active = well fitted activation curve with a large enough effect; inconclusive = small, poorly fitted or top-dose-only effect; inactive = flat fitted curve, though single readings scatter.

Molecular target: Cellular tumor antigen p53 (Homo sapiens) (UniProt P04637)
Test: Primary qHTS for small molecule compounds that upregulate eGFP-tagged delta133p53alpha (in C-terminal) cells. (AID 2060324)
Settings: NCI-H358 delta133p53alpha-eGFP (C-terminal tag), GFP fluorescence imaging, 24 h; series mostly up to 57.5 µM
Source text: Assay Development and Screening Technology
National Center for Advancing Translational Sciences (NCATS),
National Institute of Health (NIH), Rockville, Maryland
Cellular senescence (CS) is one of the hallmarks of aging and age-related diseases. Senescent cells are characterized by an irreversible growth arrest, an increase in senescence-associated beta-galactosidase (SA-beta-gal) activity and p16INK4a expression, an activation of the DNA damage response pathways, and the emergence of a senescence-associated secretory phenotype (SASP).
Delta133p53alpha, a human/primate-specific p53 protein isoform, delays or inhibits the induction of CS and SASP in various types of human cells, including progeria-derived fibroblasts, primary normal astrocytes, and CD8+ T lymphocytes. Induction of delta133p53alpha with small molecule compounds may provide therapeutic opportunities for inhibition of senescence/SASP-associated pathologies in progeria syndromes, astrocyte-mediated neuroprotection in neurodegenerative diseases, and possibly prevention and treatment of a wider range of senescence- and aging-associated diseases.
Here we report the development and validation of a cell-based quantitative high throughput screening (qHTS) assay in 1,536-well format. This qHTS assay uses the NCI-H358 cell line with doxycycline-inducible expression of enhanced green fluorescent protein (eGFP)-tagged delta133p53alpha, which allows efficient and highly quantitative measurement of the protein levels.
PROTOCOL TABLE (as described by Inglese J, Shamu CE and Guy RK. 2007)
SEQUENCE No. (e.g., 1, 2, 3, etc.); […] (e.g., Cells, Incubation, Reagent, etc.); VALUE; DESCRIPTION.
1; Cells; 4uL; 800 doxycycline treated cells / well in doxycycline-free media, 1536-well black, clear-bottom low base Aurora microplates.
2; Compounds; 23 nL; Kalypsis pin tool (Wako) equipped with 1536-well pin heads, 5-azacytidine positive control.
3; Incubation; 24 hr; 37C, 5% CO2; 95% relative humidity.
4; Aspiration; 1x; BioTek EL406 washer dispenser (Agilent).
5; Fixing; 3.5% paraformaldehyde, BioTek EL406 washer dispenser (Agilent).
6; Washing; 1x PBS; BioTek EL406 washer dispenser (Agilent).
7; Nuclei staining; 1:1000 dilution of Hoechst 33342 (Thermofisher), BioTek EL406 washer dispenser (Agilent).
8; Incubation; 20 min; in the dark at room temperature.
9; Washing; 2x, 1x PBS (ThermoFisher), BioTek EL406 washer dispenser (Agilent).
10; Reagent; 10 uL; 1x PBS per well, sealed with clear adhesive tape.
11; Detection; Fluorescence, Acumen eX3 laser scanning cytometer (STP Labtech), GFP filters […].
NOTES (numbers refer to sequence numbers above).
1. NCI-H358 cells expressing eGFP-tagged delta133p53alpha were grown in T75 culture flasks and treated with doxycycline for 24h, at 10 ng/ml for eGFP-D133p53a cells (N-terminal cell) and 100 ng/ml for D133p53a-eGFP cells (C-terminal cells). Cells were trypsinized, counted using a Counted 3 Automated Cell Counter (Thermo Fisher), and diluted to a concentration of 200,000 cells/ml. A Multidrop Combi Reagent Dispenser (ThermoFisher) was used to dispense 800 cells/well in […] of doxycycline-free media, into 1536-well black/clear bottom low base plates (AuroraMicroplates).
2. After plating cells, 23 nl of compound library, DMSO vehicle control or positive control (5-azacytidine) were transferred by Pin Tool (Wako). The plate map layout was the same for each plate: (column 1) non-doxycycline treated cells + DMSO vehicle control; (column 2) doxycycline treated cells + DMSO vehicle control baseline; (column 3) doxycycline treated cells + positive control 57.5 uM final concentration 5-azacytidine; (column 4) doxycycline treated cells + serial dilution of 5-azacytidine, 16-point 1:2 titration spanning 1.8 nM to […] final concentration; (columns 5-48) doxycycline treated cells + titration of library compounds.
3. Cells were incubated at 37 °C, 5 % CO2, 95% RH with breathable metal lid for 24h.
4-10. […] […]
Potency is the fitted concentration of half-maximal effect.

Cellular tumor antigen p53 (Homo sapiens), sequence (P04637 whole entry, looked up): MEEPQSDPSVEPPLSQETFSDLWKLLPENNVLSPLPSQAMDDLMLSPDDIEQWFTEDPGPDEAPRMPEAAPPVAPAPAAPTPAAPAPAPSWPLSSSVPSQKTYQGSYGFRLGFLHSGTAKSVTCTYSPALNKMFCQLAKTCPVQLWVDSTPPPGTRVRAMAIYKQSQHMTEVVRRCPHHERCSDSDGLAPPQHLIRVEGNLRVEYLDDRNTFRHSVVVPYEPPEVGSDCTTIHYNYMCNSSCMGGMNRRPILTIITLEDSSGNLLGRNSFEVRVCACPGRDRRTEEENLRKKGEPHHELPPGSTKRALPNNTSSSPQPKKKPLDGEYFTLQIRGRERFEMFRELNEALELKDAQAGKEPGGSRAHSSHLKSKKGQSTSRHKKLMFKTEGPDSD

| SMILES | Potency |
| --- | --- |
| NCCc1ccc(S(=O)(=O)F)cc1 | inactive |
| CS(=N)(=O)CC[C@H](N)C(=O)O (stereo not given in full) | inactive |
| Clc1cc(I)cc(Cl)c1NC1=NCCN1 | inactive |
| CCNC(=O)[C@H]1O[C@@H](n2cnc3c(N)ncnc32)[C@H](O)[C@@H]1O | inactive |
| CC(=O)[C@H]1CC[C@H]2[C@@H]3CC[C@H]4C[C@H](O)CC[C@]4(C)[C@H]3C(=O)C[C@]12C | inactive |
| CCCN(CCC)C1CCc2ccc(O)cc2C1 (stereo not given) | inactive |
| Clc1ccc(N2CC3CCC(C2)N3)nn1 | inactive |
| CCCN1CCC[C@@H](c2cccc(O)c2)C1 | inactive |
| Oc1ccc2c3c1O[C@H]1c4[nH]c5ccccc5c4C[C@@]4(O)C(C2)N(CC2CC2)CCC314 (stereo not given in full) | inactive |
| NCCc1c[nH]c2ccc(O)cc12 | inactive |
| NC(=O)CI | inactive |
| C[N+](C)(C)CCOC(=O)CBr | inactive |
| OC1CCCCC1N1CCC(c2ccccc2)CC1 (stereo not given) | inactive |
| C[N+]1(C)CCc2cc3c(cc2[C@H]1[C@@H]1OC(=O)c2c1ccc1c2OCO1)OCO3 | inactive |
| NCC(CP(=O)(O)O)c1ccc(Cl)cc1 (stereo not given) | inactive |
| CCS(=O)(=O)Nc1cccc(C(=C2CCCCC2)c2cnc[nH]2)c1 | inactive |
| O=C(O)Cc1cnc[nH]1 | inactive |
| CC(C)(C)OC(=O)NC1[C@H]2CNC[C@@H]12 (stereo not given in full) | inactive |
| O=P1(N(CCCl)CCCl)NCCCO1 (stereo not given) | inactive |
| CC(O)(CS(=O)(=O)c1ccc(F)cc1)C(=O)Nc1ccc(C#N)c(C(F)(F)F)c1 (stereo not given) | inactive |

| SMILES | Potency |
| --- | --- |
| NC(C(=O)O)c1cc(=O)[nH]o1 (stereo not given) | inactive |
| CC(Cc1ccc(OCC(=O)O)cc1)NCC(O)c1cccc(Cl)c1 (stereo not given) | inactive |
| NC(N)=NOCC[C@H](N)C(=O)O | inactive |
| Cn1c(CCCC(=O)O)nc2cc(N(CCCl)CCCl)ccc21 | inactive |
| CN1CCC(c2c[nH]c3ccc(O)cc23)CC1 | inactive |
| COc1ccc(OC)c(C(O)C(C)N)c1 (stereo not given) | inactive |
| Nc1ccncc1 | inactive |
| C[C@]12N[C@H](Cc3ccccc31)c1ccccc12 | inactive |
| NC1CCc2cc(O)c(O)cc2C1 (stereo not given) | inactive |
| CC(=O)NBr | inactive |
| CC(=O)c1c(O)c(C)c(O)c(Cc2c(O)c3c(c(C(=O)/C=C/c4ccccc4)c2O)OC(C)(C)C=C3)c1O | inactive |
| C[N+]1(C)C2CCC1CC(OC(=O)C(CO)c1ccccc1)C2 (stereo not given) | inactive |
| Cc1cccc(C)c1NC(=O)CN1CCCC1=O | inactive |
| Cc1o[nH]c(=O)c1CC(N)C(=O)O (stereo not given) | inactive |
| C[N+]1(C)CCOC(O)(c2ccc(-c3ccc(C4(O)C[N+](C)(C)CCO4)cc3)cc2)C1 (stereo not given) | inactive |
| CC(N)Cc1c[nH]c2ccc(OCc3cccs3)cc12 (stereo not given) | inactive |
| Cc1[nH]c2ccc(O)cc2c1CCN | inactive |
| CNCCc1c[nH]c2ccc(O)cc12 | inactive |
| NC(=O)c1cc(N2CC2)c([N+](=O)[O-])cc1[N+](=O)[O-] | inactive |
| c1ccc2c(c1)OCC(C1=NCCN1)O2 (stereo not given) | 30.1 µM (active) |
